{"source": "PubChem BioAssay"}
{"test_system": "Sonic hedgehog protein (Shh)", "test": "small-molecule binders of Shh protein, primary screen, biochemical, small-molecule microarray, 635/667 nm fluorescence (AID 1151);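 note: Shh protein binding to compounds spotted on small-molecule microarray slides; score combines spot fluorescence intensity with signal-to-noise across triplicate slides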", "conditions": "small-molecule microarray binding, 635 nm fluorescence; higher = more signal"}
{"smiles": "O=C1O[C@@H](c2ccccc2)[C@@H](c2ccccc2)N2[C@@H](c3ccccc3OCCO)[C@]3(C(=O)Nc4ccccc43)[C@@H](C(=O)NC[C@H](O)c3ccccc3)[C@H]12", "composite z-score": 0.0935}
{"smiles": "COCCOC(=O)N1C(=O)[C@@]2(c3cc(C#CC4=CCCCC4)ccc31)[C@H](c1ccccc1OCCO)N1[C@H](c3ccccc3)[C@H](c3ccccc3)OC(=O)[C@H]1[C@@H]2C(=O)N1CCc2cc(OC)c(OC)cc2C1", "composite z-score": 1.79}
{"smiles": "Cc1ccc(S[C@]2(C(=O)NC3CC3)CC(=O)N(Cc3ccccc3Cl)[C@@H]2c2ccc(CO)cc2I)cc1", "composite z-score": 1.67}
{"smiles": "CC(C)CN1C(=O)[C@@]2(Cc3ccccc31)c1ccccc1C(=O)N(Cc1ccccc1C(F)(F)F)[C@H]2c1ccc(CO)cc1", "composite z-score": -0.875}
{"smiles": "CCCN1C(=O)[C@]2(Cc3ccccc3)N=C(c3ccc(OCCCO)cc3)O[C@@H]2c2ccccc21", "composite z-score": 1.84}
{"smiles": "C[C@]1(C(=O)NC2CC2)c2ccccc2C(=O)N(Cc2ccc(OC(F)(F)F)cc2)[C@H]1c1ccc(CO)cc1", "composite z-score": -0.379}
{"smiles": "NC(=O)NCC#Cc1ccc2c(c1)[C@]1(C(=O)N2)[C@H](C(=O)O)[C@H]2C(=O)O[C@H](c3ccccc3)[C@H](c3ccccc3)N2[C@@H]1c1ccccc1OCCO", "composite z-score": 1.41}
{"smiles": "Cc1ccc(S[C@]2(C(=O)NCCN3CCOCC3)CC(=O)N(Cc3ccccc3C(F)(F)F)[C@@H]2c2ccc(CO)cc2I)cc1", "composite z-score": -0.245}
{"smiles": "Cc1ccc(S[C@]2(C(=O)NCc3ccccc3)CC(=O)N(C(C)C)[C@@H]2c2ccc(CO)cc2I)cc1", "composite z-score": -1.37}
{"smiles": "NC(=O)NCC#Cc1ccc2c(c1)[C@]1(C(=O)N2)[C@H](C(=O)Nc2nc3ccccc3s2)[C@H]2C(=O)O[C@H](c3ccccc3)[C@H](c3ccccc3)N2[C@@H]1c1ccc(O)cc1", "composite z-score": 0.922}
{"smiles": "O=C1NC(=O)C2C1C=CC(C(O)c1ccc(Br)cc1)N2Nc1ccccn1", "note": "(stereo not drawn)", "composite z-score": -0.248}
{"smiles": "[N-]=[N+]=Nc1ccccc1[C@H]1OC(c2ccc(OCCCO)cc2)=N[C@@]1(CCS(=O)(=O)c1ccccc1)C(=O)N1CCCCC1", "composite z-score": -0.678}
{"smiles": "CC(C)C(CO)N1C(=O)[C@]2(C)C3C(=O)OCCC/C=C\\[C@H]3OC23C=CCN(c2ccc(Cl)cc2)C(=O)[C@@H]13", "note": "(stereo partly drawn)", "composite z-score": 0.279}
{"smiles": "C=C[C@@H](C)[C@H](OC(=O)Nc1ccc(SC)cc1)c1ccc(OCCO)cc1", "composite z-score": 0.182}
{"smiles": "[N-]=[N+]=NCc1ccccc1C[C@@]1(C(=O)NCCN2CCOCC2)N=C(c2ccc(OCCCO)cc2)O[C@@H]1c1ccccc1N=[N+]=[N-]", "composite z-score": -0.492}
{"smiles": "CC(=O)N1Cc2ccccc2C[C@]2(N=C(c3ccc(OCCCO)cc3)O[C@@H]2c2ccccc2)C1=O", "composite z-score": 1.18}
{"smiles": "O=C1c2ccccc2[C@](Cc2ccccc2I)(C(=O)NCCN2CCOCC2)[C@H](c2ccc(CO)cc2)N1Cc1ccccc1", "composite z-score": 1.21}
{"smiles": "Cc1ccc(S[C@]2(C(=O)NC(C)C)CC(=O)N(Cc3ccccc3C(F)(F)F)[C@@H]2c2ccc(CO)cc2I)cc1", "composite z-score": -0.181}
{"smiles": "CCOC(=O)[C@H]1C/C=C/C[C@H](C(=O)OCC)C(=O)O[C@H]2[C@@H](OC)O[C@H](CO)[C@@H](OC(=O)Nc3ccc(OC)cc3)[C@@H]2OC1=O", "composite z-score": 0.733}
{"smiles": "C[C@]1(C(=O)NCCN2CCOCC2)c2ccccc2C(=O)N(Cc2ccc(OC(F)(F)F)cc2)[C@H]1c1ccc(CO)cc1", "composite z-score": -0.704}
{"smiles": "C=CC[C@]1(C(=O)N(C)C)N=C(c2ccc(OCCCO)cc2)O[C@H]1c1ccccc1N=[N+]=[N-]", "composite z-score": -1.32}
{"smiles": "COc1ccc([Si](C)(C)[C@H]2[C@H](CCO)O[C@@]3(C(=O)N(Cc4cccc(N5CCCCC5=O)c4)c4ccccc43)[C@@H]2C)cc1", "composite z-score": 1.5}
{"smiles": "C=CC[C@H](OC(=O)Nc1ccc(OC)cc1)c1ccc(O)c2ccccc12", "composite z-score": 1.66}
{"smiles": "CC(C)N1CC=CC23O[C@@H]4C=CCOC(=O)[C@@H]4[C@H]2C(=O)N(C(C)CO)[C@@H]3C1=O", "note": "(stereo partly drawn)", "composite z-score": -0.753}
{"smiles": "COCCOC(=O)N1C(=O)[C@@]2(c3cc(C#CCNC(N)=O)ccc31)[C@H](C(=O)N1CCCCCCC1)[C@H]1C(=O)O[C@H](c3ccccc3)[C@H](c3ccccc3)N1[C@@H]2c1ccc(O)cc1", "composite z-score": 1.12}
{"smiles": "COc1ccc(C(O)C2C=CC3C(=O)N(c4ccccc4)C(=O)C3N2Nc2ccccc2)cc1OCc1ccccc1", "note": "(stereo not drawn)", "composite z-score": 0.81}
{"smiles": "C=CC[C@@H](OC(=O)Nc1ccc(OC)cc1)c1ccc(OCCO)cc1", "composite z-score": -0.49}
{"smiles": "O=C1O[C@@H](c2ccccc2)[C@@H](c2ccccc2)N2[C@@H](c3ccc(O)cc3)[C@]3(C(=O)Nc4ccccc43)[C@@H](C(=O)Nc3nc4ccccc4s3)[C@H]12", "composite z-score": 0.183}
